About 79,000 compounds went through this panel and 15% of them were active in at least one assay; those are over-represented in the sample as a whole. Values without a mark were called inactive. Active and inactive are the calls of the source. No stated cut-off is given here; in the data, active means growth inhibition above about 70%; inactive means the rest. Residues, ends and D or L forms follow the SMILES beside them. *: point of attachment. CH2Cl = ClC*
Experiment: NCI Yeast Anticancer Drug Screen. Data for the sgs1 strain (AID 173);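 further: 0% = growth of vehicle-only control cultures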
Details: S. cerevisiae sgs1 mutant, hits give high values
Method: Growth inhibition of yeast strains with defined genetic alterations is measured as a screen for potential anti-cancer activity. Selected strains with alterations in DNA damage repair or cell cycle control were exposed to compounds and growth inhibition was measured relative to vehicle treated controls. The strain used in this assay is sgs1

Structure (SMILES) | growth inhibition (at 1.2 µM) | growth inhibition (at 3.7 µM) | growth inhibition (at 11.0 µM) | growth inhibition (at 33.0 µM) | growth inhibition (at 100.0 µM)
CCCCC1=NNC(=O)C1 | 10% | 12% | 0% | -22% | 5%
CC(=O)NC(CC(C)C)C(=O)NC(Cc1ccccc1)C(=O)CCl (stereo not drawn) (Ac-Leu-Phe-CH2Cl; configuration not given here) | -3% | -4% | 1% | 15% | 75% (active)
Nc1ccc(CCl)cc1Cc1c(O)ccc2ccccc12 | 1% | 1% | 10% | 21% | 38%
COc1ccc(N2C(=O)CC(Cl)C2=O)cc1 (stereo not given) | -3% | 0% | 24% | 93% (active) | 99% (active)
CC(=O)N1C(=O)/C(=C\C(=O)c2ccc([N+](=O)[O-])cc2)c2ccccc21 | -13% | 27% | 66% | 96% (active) | 96% (active)
CO[C@@]12[C@H](COC(N)=O)C3=C(C(=O)C(C)=C(N)C3=O)N1C[C@@H]1N[C@@H]12 | 3% | 11% | 36% | 71% (active) | 90% (active)
CN(C)CCN1C(=O)c2cccc3cc([N+](=O)[O-])cc(c23)C1=O | -24% | -2% | 8% | 12% | 61%
COc1ccc(/C(C#N)=C/c2ccc(OC)c(OC)c2)cc1 | -8% | -13% | -20% | 2% | 16%

— PubChem BioAssay (NCI)
